Laboratory results from PubChem BioAssay (NCI).
Compounds without any hit were thinned out: in the full panel of roughly 83,000, 20% have a hit.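 Plates (96-well) were seeded with cells, treated with compound at one concentration, and incubated for 48 hours before percent growth was determined.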 A number with no mark means an inactive call. Active and inactive are the calls of the source. The calls were made as follows: active = growth percent below 10; inactive = the rest.

Tests used:
Assay in all cases: NCI-60 one-dose screen, 48 h (100 = growth as untreated, 0 = no growth, -100 = all killed)
Settings in all cases: 10 µM unless noted
BT-549 breast = system: BT-549 breast
MDA-MB-435 melanoma = system: MDA-MB-435 melanoma
SW-620 colon = system: SW-620 colon
MCF7 breast = system: MCF7 breast
HCT-116 colon = system: HCT-116 colon
HCC-2998 colon = system: HCC-2998 colon
KM12 colon = system: KM12 colon

SMILES | growth (BT-549 breast) | growth (MDA-MB-435 melanoma) | growth (SW-620 colon) | growth (MCF7 breast) | growth (HCT-116 colon) | growth (HCC-2998 colon) [%] | growth (KM12 colon)
COc1ccc(C2N(c3cc(OC)c(OC)c(OC)c3)C(=O)C2(F)F)cc1F (stereo not given) | 35% | 12.9% | 21.2% | 15.1% | 5.76% (active) | 84.2 | 22.9%
CCOC(=O)c1sc(/N=C2\NC(=O)/C(=C/c3ccc(N4CCN(C)CC4)cc3)S2)nc1C | 95% | 106% | 120% | 84% | 103% | 94.7 | 95.4%
C=C1C(=O)O[C@H]2[C@H]1CC/C(COC(=O)c1cn(C)c3ccccc13)=C\CC[C@@]1(C)O[C@@H]21 | -24.4% (active) | -51.2% (active) | -65.7% (active) | -46.1% (active) | -77.6% (active) | 34.9 | 31.2%
COCCOCCOCc1n(Cc2ccc3ccccc3c2)c2ccccc2[n+]1Cc1ccc2ccccc2c1 | 1.44% (active) | 7.86% (active) | 18.9% | 7.6% (active) | 20.1% | 17.8 | -25.9% (active)
CCC1S/C(=N\N=C(/C)c2ccc[nH]2)N(c2ccccc2)C1=O (stereo not given) | 126% | 104% | 92.8% | 117% | 91.6% | 104 | 112%
Cc1cccc(C)c1NC(=O)CN(CC(C)C)CC(O)COc1ccccc1 (stereo not given) | 82.4% | 102% | 93.6% | 83.3% | 86.8% | 95.8 | 100%
CCCCn1c(=O)c(/C=C/C(=O)/C=C/c2ccc(OC)cc2)cc2cc(Cl)ccc21 | 89.4% | 95.6% | 18.3% | 34.4% | -67.1% (active) | 90.7 | 25.9%
C#CCN1C(=O)c2ccccc2N(CC#C)C12CCN(Cc1cn(CC(=O)Nc3ccccc3C(N)=O)nn1)CC2 | 72.4% | 91.9% | 94% | 83.8% | 74.4% | 100 | 88.8%
COc1ccc(C(=O)c2cc(OC)c(OC)c(OC)c2)cc1OC(=O)CCl | 16.2% | -13.2% (active) | 29.9% | 15.9% | 10.7% | 26.3 | 7.22% (active)
COc1cc(NC(=O)c2cc(O)c(C/C=C(\C)CCC=C(C)C)c(O)c2)cc2c1O[C@]1(C)CC[C@@H](O)C(C)(C)[C@H]1C2 | 0.27% (active) | 10.2% | 9.02% (active) | 8.42% (active) | 10.8% | 16.4 | 7.44% (active)
